This is an account of results in PubChem BioAssay (NCATS).

SMILES strings stand for the structures. Results filed as inconclusive are left out. Entries that show only a call come without a potency. Calls of active or inactive are those of the source. Calls follow the shape of the dose curve; as a rule, active = well fitted cell-killing curve with a large enough effect; inconclusive = small, poorly fitted or top-dose-only effect; inactive = no such curve, though single readings can be large or run the other way.
Potency is read from the fitted curve at half-maximal effect.

A short description of the test: qHTS of pediatric cancer cell lines to identify multiple opportunities for drug repurposing: Primary screen for LAN-5 cells (AID 1347100). Particulars: LAN-5 neuroblastoma viability, CellTiter-Glo luminescence, 48 h; series mostly up to 46 µM. The text has this:
Drug repurposing or repositioning has been offered as a strategy for drug development in oncology programs. This approach has special potential for childhood cancers and other rare or orphan diseases, where the expected return on new drug development has been a disincentive to pharmaceuticals.
In this project we exploit the poly-pharmacology of drugs to discover new indications via phenotypic screening of a panel of 19 well-characterized cell lines derived from solid tumors seen in children and adolescents. The goal is to identify approved drugs with previously unrecognized anticancer properties that has the potential to reveal new mechanisms and biological processes involved in carcinogenesis or drug resistance. We employed a titration-based paradigm (quantitative high-throughput screening or qHTS), where all compounds were tested at multiple concentrations for their effect on cell viability. Concentration-response curves (CRCs) were derived directly from the primary screen, and both potency and efficacy values were used to identify compounds with robust bioactivity profiles. We screened the NIH Chemical Genomics Center (NCGC) Pharmaceutical Collection (NPC) and Mechanism Interrogation Plate (MIPE) small molecule collections of approved and investigational compounds against these cell lines; and measured metabolically active cells after 48 hours of compound treatment as a proxy for cell viability.
Assay Submitter: Nathalia J. Martinez, National Center for Advancing Translational Sciences, National Institutes of Health, Rockville, MD, USA; email: natalia.martinez@nih.gov
[1] Shen, M et al. Quantitative high-throughput phenotypic screening of pediatric cancer cell lines identifies multiple opportunities for drug repurposing. Oncotarget 2017 Dec 19;9(4):4758-4772. PMID 29435139.
The cells were obtained from University of North Carolina (UNC), Pediatric Preclinical Testing Program (PPT), and Coriell Institute (CI).
qHTS cell viability assay:
Cells were assayed in growth media at a density of 500-1,000 cells/well. Five microliters of cells were dispensed into 1,536-well, white, solid-bottom, TC-treated plates (Greiner Bio One) using a multidrop dispenser and incubated at 37 degrees C, 5% CO2, under a humidified atmosphere for 5 hours. Twenty-three nanoliters of compounds and controls (neutral control DMSO or positive control bortezomib at final concentration of 2.3 µM) were subsequently transferred by Kalypsys pintool. For primary screens, the MIPE collection was tested at 11-point dilutions (final concentrations range from 0.78 nM to 46 µM) and the NPC collection at 8-point dilutions (final concentrations range from 0.59 nM to 46 µM). Compounds tested in follow-up screens were assayed at 11-point dilutions. Cells were incubated for 48 hours, followed by addition of 3 µL of CellTiter-Glo (Promega). After a 15 min incubation at room temperature, samples were analyzed for luminescence intensity using a ViewLux High-throughput CCD imager equipped with clear filters.
(qHTS replaces the single test concentration by a dilution series.)
Regarding `CCC[C@H](N[C@@H](C)C(=O)N1[C@@H]2CCCC[C@H]2C[C@H]1C(=O)O)C(=O)OCC`, the Potency entry is “inactive”. Under `CC(C)C[C@@H](N)[C@H](O)C(=O)N[C@H](C(=O)N[C@H](C(=O)N[C@@H](CC(=O)O)C(=O)O)C(C)C)C(C)C` stands “inactive”; under `COc1cc([C@@H]2c3cc4c(cc3[C@@H](O[C@@H]3O[C@@H]5CO[C@@H](C)O[C@@H]5[C@H](O)[C@@H]3O)[C@H]3COC(=O)[C@H]23)OCO4)cc(OC)c1O`, 0.235 µM (active). As to `COc1cc(F)c(C(C)C)cc1-c1ccc(C(F)(F)F)cc1CN1C(=O)O[C@H](c2cc(C(F)(F)F)cc(C(F)(F)F)c2)[C@@H]1C`, the Potency is 18.7 µM (active). Regarding `O=C(O)c1nc(=O)[nH]c(=O)[nH]1`, the Potency entry was “inactive”. With `N#CC(c1ccnc(NCCc2cccnc2)n1)c1nc2ccccc2s1` (stereo not given), the Potency is 16.6 µM (active). Under `CC[C@]1(O)C[C@H]2CN(CCC3=c4ccccc4=N[C]3[C@@](C(=O)OC)(c3cc4c(cc3OC)N(C)[C@H]3[C@@](O)(C(N)=O)[C@H](O)[C@]5(CC)C=CCN6CC[C@]43[C@@H]65)C2)C1` stands 0.0166 µM (active); under `C[C@]12CCC3=C4CCC(=O)C=C4CC[C@@H]3[C@H]1CC[C@@]2(O)CC#N`, “inactive”. Take `NCc1c[nH]c(=S)n1[C@H]1CCc2c(F)cc(F)cc2C1`: the Potency was 23.5 µM (active). As for `CCCCN(CCCC)CC(O)c1cc(Cl)cc2c1-c1ccc(Cl)cc1C2=Cc1ccc(Cl)cc1` (stereo not given), the Potency result was “inactive”. In the case of `O=C(O)C1=CC(O)C(O)[C@H](O)C1` (stereo not given in full), the Potency entry was “inactive”.

Turning to `CCC(=O)N1CCN(c2ccc(-n3c(=O)ccc4cnc5ccc(-c6cnc7ccccc7c6)cc5c43)cc2C(F)(F)F)CC1`, the Potency result was “inactive”. With `O=c1[nH]c(=O)n([C@H]2C[C@@H](O)[C@@H](CO)O2)cc1C(F)(F)F`, the Potency is 3.32 µM (active). Under `O=c1[nH]nc(OCCCc2ccc(Cl)cc2)c(NCc2cccnc2)c1Br` stands 18.7 µM (active); under `CC(C)(F)C[C@H](N[C@@H](c1ccc(-c2ccc(S(C)(=O)=O)cc2)cc1)C(F)(F)F)C(=O)NC1(C#N)CC1`, “inactive”. The result for `Cn1cc(-c2ccc3nnc(Sc4ccc5ncccc5c4)n3n2)cn1` reads “inactive”. Under `O=C(O)CCC=CCC[C@@H]1[C@H](N2CCCCC2)[C@@H](O)C[C@@H]1OCc1ccc(-c2ccccc2)cc1` stands “inactive”; under `CC(=O)OCC(=O)[C@@]1(O)CC[C@H]2[C@@H]3CCC4=CC(=O)C=C[C@]4(C)[C@@H]3[C@@H](O)C[C@@]21C`, “inactive”.

Consider `CCCCn1c(=O)n(Cc2ccccc2F)c(=O)c2[nH]c(Cc3ccc(NC(C)=O)cc3)nc21`, for which the Potency entry was “inactive”. In the case of `CC[C@@H]([C@H](C)O)n1ncn(-c2ccc(N3CCN(c4ccc(OCC5CO[C@@](Cn6cncn6)(c6ccc(F)cc6F)C5)cc4)CC3)cc2)c1=O` (stereo not given in full), the Potency is 18.7 µM (active). As for `COc1cc2nccc(Oc3ccc(NC(=O)Nc4cc(C)on4)c(Cl)c3)c2cc1OC`, the Potency was 10.5 µM (active).

Consider `NCC1CCC(C(=O)O)CC1` (stereo not given), for which the Potency result is “inactive”. Under `COc1ccnc(CS(=O)c2nc3ccc(OC(F)F)cc3[nH]2)c1OC` (stereo not given) stands “inactive”; under `CN1c2ccccc2C(=O)N2CCc3c([nH]c4ccccc34)C21` (stereo not given), “inactive”. Under `CCC(=C(CC)c1ccc(O)cc1)c1ccc(O)cc1` stands 16.6 µM (active). In the case of `COc1ccc(-c2cc3nccn3c(Nc3ncccc3C(N)=O)n2)cc1OC`, the Potency was 1.48 µM (active). Turning to `O=C(CO)N1CCC(c2[nH]nc(-c3ccc(Cl)cc3)c2-c2ccncn2)CC1`, the Potency result is “inactive”.

For `NC(=O)c1ccc(N(C(N)=O)c2c(F)cccc2F)nc1-c1ccc(F)cc1F`, the Potency entry was “inactive”. `CCCCCOC(=O)Nc1nc(=O)n([C@@H]2O[C@H](C)[C@@H](O)C2O)cc1F` (stereo not given in full): the Potency result is “inactive”. For `COc1cc(N2CCN(C)CC2)ccc1Nc1nc(N)c(C(=O)c2c(Cl)cccc2Cl)s1`, the Potency is 16.6 µM (active). The result for `Nc1ncnc2c1ncn2[C@@H]1O[C@H](CO)[C@@H](O)[C@@H]1O` reads 1.48 µM (active); that for `CN1C(=O)C[C@H](C(=O)N[C@@H](Cc2cnc[nH]2)C(=O)N2CCC[C@@H]2C(N)=O)NC1=O`, 20.9 µM (active).

As for `COc1c(C)c2c(c(O)c1CC=C(C)CCC(=O)O)C(=O)OC2`, the Potency is 3.32 µM (active). Take `C[C@@H](N)c1ccc(C(=O)Nc2ccnc3[nH]ccc23)cc1`: the Potency is 16.6 µM (active). On to `CCc1cccc(CC)c1NC(=O)N1Cc2[nH]nc(NC(=O)c3ccc(N4CCN(C)CC4)cc3)c2C1`, for which the Potency was 0.296 µM (active). Regarding `Cc1cccc(Nc2nc(N[C@@H]3CCCC[C@H]3N)ncc2C(N)=O)c1`, the Potency is 18.7 µM (active).

As for `CCCCCCCCCCCCCCCC(=O)O[C@H]1[C@@H](O)[C@@H](O)[C@@H]([C@H](NC(=O)[C@@H]2C[C@@H](CCC)CN2C)[C@H](C)Cl)O[C@@H]1SC`, the Potency entry was “inactive”. Take `Cc1[nH]c(C=C2C(=O)Nc3ccc(S(=O)(=O)N(C)c4cccc(Cl)c4)cc32)c(C)c1C(=O)N1CCN(C)CC1`: the Potency was 9.35 µM (active). As to `COc1ccc(CCC(=O)Nc2nc3ccc(Cl)cc3s2)cc1OC`, the Potency result was “inactive”. Under `CC(C)Oc1cc(Nc2nc(N[C@@H](C)c3ccc(F)cn3)ncc2Cl)[nH]n1` stands 2.35 µM (active).
